# Assay outcomes (PubChem)
# TDP1 cell CPT: growth inhibition of DT40 Tdp1-/-;hTDP1 cells with camptothecin (screen for TDP1 inhibitors); chicken DT40 Tdp1-/-;hTDP1 cells + 20 nM CPT, ATP luminescence, 48 h; Potency, µM (series often up to 46.2 µM), for inactives: top-dose activity change, negative = growth inhibition, actives largely listed as inhibitors; 12% of 420,000 active; AID 686979; further: potency means the concentration at half of the fitted maximal effect; nearly all actives have a fitted effect of over 55% in size
#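 Chicken DT40 Tdp1-/- cells stably complemented with human TDP1 were seeded at 400 cells/well in medium containing 20 nM camptothecin, exposed to pin-transferred compounds, and grown at 37 °C for at least 48 hr. Viability was read as ATP luminescence.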
# IL-1B inflam inh: inhibitors of inflammasome signaling (IL-1 beta secretion) | 4.7% of 360,000 active | THP-1 LPS/ATP IL-1B secretion, AlphaLISA, 16 h; stronger effect = lower value | activity change, % at 57.5 µM; in the data active means activity change below about -50%; inconclusive means mostly about -30% to -49%
#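 Secreted IL-1B measured by AlphaLISA bead assay after 16 h compound exposure of THP-1 cells; compounds (final up to 57.5 uM) added 1 h before LPS (250 ng/mL) and ATP (1.25 mM) stimulation; lower signal means less secretion.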
# uPA generation: inhibitors of cell surface uPA generation. cell surface uPA generation assay, qHTS. Potency, µM (titrated, usually from 38.3 µM), without a hit: at the highest dose activity change, negative = inhibition, most hits filed as inhibitors. 0.31% of 330,000 active; active means well fitted inhibition curve with a large enough effect; inconclusive means small, poorly fitted or top-dose-only effect; inactive means no such curve, though single readings can be large or run the other way; tested in mouse RAW 264.7 cells; further: potency means the concentration at half of the fitted maximal effect; nearly all actives have a fitted effect of over 55% in size
# HT1080 IDH1KD tx: toxicity to HT-1080 IDH1 knockdown cells (counter line); HT-1080 IDH1 knockdown viability, ATP luminescence, 48 h; Potency, µM (top dose mostly 46.1 µM), without a hit: top-dose activity, negative = toxicity, actives largely listed as cytotoxic; 2% of 360,000 active;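 further: potency means the concentration at half of the fitted maximal effect; 0% = DMSO wells and -100% = cell-free medium wells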
#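 CellTiter-Glo luminescence after 48 h compound exposure at 37 degrees C of IDH1-knockdown HT-1080 cells in 5% FBS RPMI. %Activity scaled between DMSO wells and cell-free media wells, with curves fitted and assigned curve classes.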
# DT40 TDP1 no CPT: qHTS for Inhibitors of human tyrosyl-DNA phosphodiesterase 1 (TDP1): qHTS in cells in absence of CPT; Potency, µM (series often up to 46.2 µM), inactives show at the highest dose activity change, negative = growth inhibition, most hits filed as inhibitors; DT40 Tdp1-/- hTDP1 cells, no CPT, ATP luminescence, 48 h; AID 686978, 2013; 15% of 420,000 active; further: potency means the concentration at half of the fitted maximal effect; nearly all actives have a fitted effect of over 55% in size
#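 Stably hTDP1-transfected Tdp1-null chicken DT40 cells were treated with library compounds minus camptothecin and grown for at least 48 hr at 37 °C, after which cellular ATP was quantified by luminescence.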
# HT1080NT lethal: kills 2HG-producing HT-1080-NT fibrosarcoma cells; HT-1080-NT fibrosarcoma viability, CellTiter-Glo ATP luminescence, 48 h; AID 686970; 1.6% of 360,000 active; Potency, µM (top dose mostly 46.1 µM), inactives show top-dose activity, negative = less viability, hits mostly cytotoxic;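 further: NT is the 2HG producing partner of a matched IDH1 knockdown line; potency means the concentration at half of the fitted maximal effect; 0% = DMSO-treated cells and -100% = media-only wells without cells; nearly all actives have a fitted effect of over 55% in size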
#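 HT-1080-NT; 750 cells/well; 5% FBS RPMI; 48 h compound, 37 degrees C; CellTiter-Glo luminescence; curve fitting and curve-class assignment.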
# The depositor's hits bear a star; ? = inconclusive; . = no result shown; ! = not active in a repeat; [ ] = remark or other dose. This is a sample that favours compounds with a hit; in the whole collection about 19% have one here. Unless noted, the call rests on the fitted dose curve; in most records, active means well fitted curve in the direction sought with a large enough effect; inconclusive means small, poorly fitted or top-dose-only effect, or another doubt; inactive means no such curve, though single readings can be large; an effect the other way counts as inactive or inconclusive. Unless noted, on the % scale 0 is the no-effect control and ±100 the full control effect.
SMILES,TDP1 cell CPT,IL-1B inflam inh,uPA generation,HT1080 IDH1KD tx,DT40 TDP1 no CPT,HT1080NT lethal
CN(CC(=O)Nc1c(Cl)cccc1Cl)C(=O)CCNS(=O)(=O)c1ccccc1C(F)(F)F,?,-4,5%,23%,?,4%
CC(C)(C)c1ccc(NC(=O)COC(=O)c2ccc(NS(=O)(=O)c3ccc(F)c(F)c3)cc2)cc1,-21%,?,-3%,-15%,?,0%
Cc1ccc(C2(c3ccc(C)cc3)CC2C(=O)Nc2ccc([N+](=O)[O-])cc2O)cc1 (configuration not stated),3.7µM*,-73*,-9%,16µM*,2.6µM*,21µM*
Cc1cccn2c(=O)c3cc(C(=O)NC4CCCC4)c(=N)n(C4CCCCC4)c3nc12,-14%,21,0%,15%,?,6%
Cc1cccc(NC(=O)c2oc3ccc(S(=O)(=O)N4CCC5(CC4)OCCO5)cc3c2C)c1C,16µM*,.,.,.,18µM*,.
CC(C)(C)N(Cc1ccccc1)C(=O)CSc1nnc(CNc2ccc(F)cc2)o1,11µM*,-6,.,?,?,-4%
COc1cc(C(=S)N2CCCCC2)ccc1OCC(=O)Nc1ccccc1Cl,?,-70*,1%,-8%,23µM*,?
CCOC(=O)CSc1nc2ccc(NC(=O)COc3ccccc3C)cc2s1,-14%,.,.,.,-23%,.
COc1ccc([C@H]2C[C@@H](O)[C@H](n3cc(-c4ccc(F)cc4)nn3)CN2C(=O)C2CCCCC2)cc1,?,22,.,-10%,?,-3%
CN(CCCNC(=O)Cn1ncc2c([nH]c3ccccc32)c1=O)Cc1ccccc1,-7%,.,.,.,-25%,.
CNCCCC1Sc2ccccc2Oc2ccccc21 (configuration not stated),?,-73*,4%,?,15µM*,?
CCCCN(c1ccccc1)S(=O)(=O)c1cccc2cccnc12,?,33,13%,0%,15µM*,9%
OC[C@H]1O[C@@H](n2cnc3c(N[C@H]4C[C@H]5CC[C@@H]4C5)ncnc32)[C@H](O)[C@@H]1O,6%,.,.,.,0%,.
CC(=O)c1nc(N2CCN(S(=O)(=O)c3ccc(C)cc3)CC2)c2ccccc2n1,?,.,.,-1%,?,-5%
COc1ccccc1N1CC(C(=O)Nc2ccc(N3CCOCC3)cc2)CC1=O (configuration not stated),-9%,7,-4%,-3%,6%,1%[9.24 µM]
CCCCOCCCn1c(-c2ccco2)nc2nc3ccccc3nc21,?,-29,4%,-8%,21µM*,-2%
Cc1cccc(NC(=O)c2sc3nc(N4CCOCC4)c4c(c3c2N)CC(C)(C)OC4)c1,?,.,.,.,7.3µM*,.
Oc1ccc(-c2nc(-c3ccc(O)c(O)c3)cs2)cc1,8.2µM*,0,-8%,?,8.2µM*,?
CCOC(=O)[C@]12CCC=C1N(Cc1ccc(Cl)cc1Cl)C(=O)[C@H](CC(=O)N1CCC(c3ccccc3)CC1)C2,?,-7,.,11%,18µM*,2%
Cc1ccccc1C(=O)Nc1ccccc1-c1nnn(CC(=O)Nc2ccc3c(c2)OCCO3)n1,23µM*,32,.,-16%,15µM*,-23%
COC(=O)[C@H](Cc1ccc(O)cc1)NC(=O)Cn1cnc2c(SC)nc(N)nc21,-1%,33,13%,-1%,-3%,0%
COc1ccc(NC(=S)N2CCCN(Cc3cccc(Cl)c3)C2)cc1,?,-64*,-2%,-14%,16µM*,-12%
CC(C)(C)c1ccc(S(=O)(=O)N2CCC(CO)(CC3CCCCO3)CC2)cc1 (configuration not stated),?,-72*,.,-17%,?,-28%
